Bioassay records from PubChem.
RORg inh: blocks mouse ROR gamma transcriptional activity | P51450 | Drosophila S2 Gal4-RORgamma UAS-luciferase reporter, 20 h | Potency, µM (titrated, usually from 53.6 µM), for inactives: top-dose activity change, negative = inhibition, actives largely listed as inhibitors | actives 5.4% (n = 310,000) | AID 2551; note: nearly all actives have a fitted effect of over 60% in size
Target sequence (P51450 whole entry, looked up, the tested form may be a part): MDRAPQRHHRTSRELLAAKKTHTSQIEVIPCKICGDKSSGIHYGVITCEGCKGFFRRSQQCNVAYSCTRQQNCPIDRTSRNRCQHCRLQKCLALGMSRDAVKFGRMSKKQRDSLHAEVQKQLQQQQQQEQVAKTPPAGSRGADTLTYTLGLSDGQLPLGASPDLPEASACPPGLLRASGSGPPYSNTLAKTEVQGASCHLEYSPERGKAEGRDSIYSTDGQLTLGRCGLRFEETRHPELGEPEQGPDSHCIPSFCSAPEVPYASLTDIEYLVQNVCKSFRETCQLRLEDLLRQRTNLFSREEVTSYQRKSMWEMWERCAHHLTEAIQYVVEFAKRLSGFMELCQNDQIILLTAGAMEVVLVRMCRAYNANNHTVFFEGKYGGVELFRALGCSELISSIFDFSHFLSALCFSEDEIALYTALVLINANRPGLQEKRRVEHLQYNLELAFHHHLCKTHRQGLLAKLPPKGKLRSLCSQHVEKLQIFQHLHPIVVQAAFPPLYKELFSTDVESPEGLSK
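Stably transfected Drosophila Schneider cells are the test system, with ROR gamma fused to Gal4 and luciferase under UAS control; luminescence is read after 20 hr of 700 uM copper sulfate induction at ambient temperature.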
KinaseGlo FLuc: blocks Kinase-Glo luciferase, a counter-screen artifact; actives 0.28% (n = 200,000); Potency, µM (titrated, usually from 38.3 µM), for the others: top-dose activity change, negative = inhibition, most hits filed as inhibitors; Kinase-Glo luciferase, ATP luminescence, 8 min; Q27757; note: nearly all actives have a fitted effect of over 60% in size
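Kinase-Glo luciferase light output from ATP and luciferin was measured with 10 uM ATP, within the enzyme's linear range. Buffer: 50 mM imidazole pH 7.2, 50 mM KCl, 7 mM MgCl2, 0.01% Tween 20, 0.05% BSA; luminescence read after 8 min at ambient temperature.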
Gal4-VP16 FLuc: inhibits Gal4-VP16 luciferase reporter, ROR gamma counter-screen. Potency, µM (highest dose often 53.6 µM), inactives show top-dose activity, negative = inhibition, most hits filed as inhibitors. Drosophila S2 Gal4-VP16 UAS-luciferase, luminescence, 20 h. actives 3.5% (n = 310,000);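 note: Gal4-VP16 expression switched on by copper sulfate through the metallothionein promoter; nearly all actives have a fitted effect of over 50% in size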
* hit, by the source's call; ? = inconclusive; . = no result shown; [ ] = another dose, or the depositor's remark. A selection: hits, their analogues and other compounds. The true share with any hit is near 6.4%. Calls come from the whole dose curve; as a rule, active = well fitted curve in the direction sought with a large enough effect; inconclusive = small, poorly fitted or top-dose-only effect, or another doubt; inactive = no such curve, though single readings can be large; an effect the other way counts as inactive or inconclusive. % is set by controls: 0 for no effect and ±100 for the full control effect; potency is the fitted concentration of half-maximal effect.

SMILES | RORg inh | KinaseGlo FLuc | Gal4-VP16 FLuc
C=CCNC(=O)COc1c(C)ccc(C)c1C | 2% | 4% | 26%
O=C(NCC1CCCO1)c1ccc(CSCc2cccc(F)c2)o1 (centres undefined) | ? | 0% | -2%
Cc1cccc(-n2c(C)cc(C)c(C#N)c2=O)c1 | 11% | -1% | -2%
CNS(=O)(=O)c1cc(NC(=O)CCNC(=O)c2ccco2)ccc1C | 0% | . | 0%
O=C(Nc1ccc2c(c1)oc1ccccc12)c1ccc2c(c1)OCO2 | ? | 0% | ?
O=S1(=O)C2CC3OC2(CC3c2ccc(F)cc2)CN1Cc1ccc(Cl)cc1 (centres undefined) | ? | . | -28%
CC(C)(C)c1ccc(NC(=S)NCCc2ccccn2)cc1 | 0.5µM* | . | ?
CCOC(=O)c1nn(-c2ccc(Cl)cc2C)ccc1=O | -15% | . | -2%
COCCn1c(C)cc(C(=O)COC(=O)c2ccccc2Br)c1C | -41% | . | ?
O=C(O)c1ccc(/C=C/c2ccc3cccc(O)c3n2)cc1 | 2.8µM* | -13% | 0.56µM*
CCCOc1cccc(C(=O)NC(=S)Nc2ccccc2)c1 | 8.9µM* | 1% | ?
CC(=O)Nc1ccc(S(=O)(=O)Nc2nnc(Cc3ccc(Cl)cc3)s2)cc1 | -11% | . | -8%
O=c1cc(O)n(-c2ccccc2)c(=S)[nH]1 | -19% | 2% | -2%
NNc1ncnc2c1cnn2-c1ccccc1 | 11µM* | -4% | ?
COc1ccc(Cc2nc3ccccc3n2CC(=O)N/N=C/c2ccccc2)cc1OC | 2% | 0% | -8%
CN(C)Cc1c(-c2ccc(Cl)cc2)nc2ccccn12 | -41% | -4% | ?
S=C1SCN(Cc2ccco2)CN1Cc1ccco1 | 2.5µM* | . | 3.2µM*
CC(C)C(=O)Nc1cccc(NC(=S)NC(=O)c2ccc([N+](=O)[O-])cc2)c1 | 11µM* | -3% | ?
CCc1ccc(-n2c(C)n[nH]c2=S)cc1 | 10µM* | 1% | ?
C=CCn1c(-c2cccc(OC)c2)nc2nc3ccccc3nc21 | -24% | -7% | -4%
CCCCOC(=O)c1ccc(NC(=S)NC(=O)c2c(Br)c(C)nn2C)cc1 | 16µM* | 1% | 13µM*
Cc1nc(SCc2nc3ccccc3[nH]2)c2oc3ccccc3c2n1 | 14µM* | -2% | ?
CC(=O)N1NC(=Nc2ccccc2)SC1(C)C | -16% | -2% | ?
COC(=O)c1cc(NC(=O)Cn2c(=O)oc3ccccc32)cc(C(=O)OC)c1 | -14% | . | 7%
Cc1sc(NC(=O)Cc2ccc3c(c2)OCO3)nc1-c1ccc2c(c1)CCN2C(=O)c1ccc(F)cc1 | 1% | -2% | 3%
SMILES | RORg inh | KinaseGlo FLuc | Gal4-VP16 FLuc
CCc1ccc2oc(-c3ccc(OC)cc3)cc(=Nc3cccc(C(=O)O)c3)c2c1 | ? | -8% | 11µM*
N/C(=N/OC(=O)c1cccc([N+](=O)[O-])c1)c1cccc([N+](=O)[O-])c1 | 6% | -10% | -10%
O=C(Nc1ccc(Cl)cc1)NC1CCCc2ccccc21 (centres undefined) | 23% | -3% | 3%
CCNc1nc(NCC)nc(N(C#N)C(C)C)n1 | 1% | . | 13%
COCCCn1cnnc1SCc1nc2sc(C(C)=O)c(C)c2c(=O)[nH]1 | 1% | . | -6%
S=C(NCc1ccccc1)N1CCCCC1 | ? | 0% | 13%
CCN1CCCc2cc(CN(CCN3CCOCC3)C(=S)Nc3cccc(C)c3)ccc21 | 6.3µM* | -1% | -2%[10 µM]
O=C(N/N=C/c1cnc2ccccc2n1)c1cccc(F)c1 | 1% | 10% | -13%
O=C(CCOc1ccccc1)Nc1nnc(-c2ccc3c(c2)OCCO3)o1 | 8.9µM* | -1% | 20µM*
O=C(Nc1ccccc1-c1nc2ccccc2s1)C1=COCCO1 | -29% | 4% | -22%
CCn1c(-c2cc(C3CC3)nc3ccccc23)n[nH]c1=S | ? | 10% | -17%
CC1CCCN(Cc2c(O)ccc3c(=O)c(-c4nc5ccccc5s4)c(N)oc23)C1 (centres undefined) | 25µM* | -6% | ?
O=C(Nc1cccc(Cl)c1Cl)c1cc(S(=O)(=O)NCCc2ccccc2)ccc1F | 5µM* | 0% | 4%
COc1ccc(-n2ncc3c(N4CCN(Cc5ccccc5)CC4)ncnc32)cc1 | ? | -5% | -10%
CC/C(CC(=O)C(F)(F)F)=N\NC(=O)/C(C#N)=C/N(C)C | 7.1µM* | 3% | ?
N/C(=N\O)c1cn([C@@H]2O[C@@H](CO)[C@H](O)[C@@H]2O)c2ncnc(NO)c12 | . | -6%[7.66 µM] | .
Cc1ccc(SCC(=O)Nc2ccc(-c3nc4ccccc4[nH]3)cc2)cc1 | ? | 0% | ?
CCOc1ccc(NC(=O)c2ccc(NC(=O)Cc3n[nH]c(=O)c4ccccc34)cc2)cc1 | -3% | . | -21%
COc1ccc(C(CC(=O)O)N2C(=O)CCC2=O)cc1 (centres undefined) | -25% | . | 2%
Cc1cc(C(=O)Nc2c(F)cc(F)cc2Br)c(C)o1 | ? | 0% | 10µM*
Cc1ccc(OCCn2cnc3c(N)ncnc32)cc1 | 29% | 1% | 3%
C=CCN(C)CCCCCCOc1ccc(C(=O)c2ccc(Br)cc2)c(F)c1 | -17% | . | ?
C[C@@H]1CC[C@H]2[C@H](C)C3[C@H](C[C@H]4[C@@H]5CC=C6C[C@@H](O)CC[C@@]6(C)[C@@H]5C[C@@H](O)[C@]34C)N2C1 (some centres undefined) | . | 0%[7.66 µM] | .
Cc1ccc2nsnc2c1NC(=O)c1sc2ccccc2c1Cl | 20% | 0% | -5%
O=C(c1ccc2c(=O)n(Cc3ccc4c(c3)OCO4)c(=O)[nH]c2c1)N1CCN(c2ccccc2)CC1 | 1% | . | 0%
SMILES | RORg inh | KinaseGlo FLuc | Gal4-VP16 FLuc
CCOC(=O)c1c(-c2cccc([N+](=O)[O-])c2)csc1NC(=O)CCCOc1ccccc1OC | 33% | 2% | 0%
CC1CCc2[nH]c3ccc(C(=O)NCCCOC(C)C)cc3c2C1 (centres undefined) | 21% | -2% | 3%[10 µM]
COc1ccc2c(c1)CCc1cn[nH]c1-2 | -22% | . | 9%
O=C(O)c1cccc(NC(=O)c2ccc(N3C(=O)c4ccc(C(=O)Nc5cccc(C(=O)O)c5)cc4C3=O)cc2)c1 | -27% | . | 1%
CCCc1n[nH]c(=S)n1Cc1ccco1 | 2% | . | 2%
COc1cc(NC(=O)Cn2nc(C(F)(F)F)c(Br)c2C)cc([N+](=O)[O-])c1 | ? | 0% | 18µM*
CCCCOc1ccc(Cc2n[nH]c(=S)n2N)cc1 | -2%[10 µM] | 7% | -9%
COC(Cc1n[nH]c(=S)n1-c1ccc(Cl)cc1)OC | ? | 2% | -6%
Cc1ccc(SCc2cc(=O)[nH]c(Nc3nc(C)c4ccc(C)cc4n3)n2)cc1 | -1% | -3% | -5%
COc1ccc(N=c2oc3ccc(OC)cc3cc2-c2nc3ccccc3[nH]2)cc1 | 10µM* | -6% | -7%
Cc1nnc(SCC(=O)Nc2nccs2)o1 | -11% | . | 1%
COC(=O)c1c(NC(=O)CCl)sc(C(=O)N2CCOCC2)c1C | 10µM* | . | 1.8µM*
CCN1C(=O)/C(=C/C=C2\C=CN(CC)c3ccccc32)SC1=S | 14% | -26% | -6%
O=C1Nc2ccccc2C1(O)C/C(=N/O)c1ccccc1 (centres undefined) | 2% | 0% | -4%
CCCC(=O)Nc1ccc(C2C(=O)c3ccccc3C2=O)cc1 | 11µM* | . | 11µM*
C/C(=N\NC(=O)c1ccc(-c2ccccc2)cc1)c1ccco1 | -13% | . | 6%
Cc1ccc(S(=O)(=O)/N=C(/NC(=S)Nc2cccc(C)c2)c2ccccc2)cc1 | ? | -6% | 13µM*
COC(=O)C(C(=O)OC)[C@@H]1c2ccccc2[C@H]2C(=C[C@@H](C)[C@H]3C(=O)N(c4ccccc4)C(=O)[C@H]32)N1C(=O)OC | . | -2%[7.66 µM] | .
Cc1ccc(C)c(Oc2cc(NC(=O)CCCn3nc(C)c([N+](=O)[O-])c3C)cc([N+](=O)[O-])c2)c1 | ? | 4% | -7%
